A selection: hits, their analogues and other compounds. The true share with any hit is near 0.93%.
RPL19A-GFP yeast: alters RPL19A-GFP fluorescence in TOR pathway yeast screen; hit rate 0.3% among 330,000; S. cerevisiae RPL19A-GFP strain, flow cytometry, 3 h; active compounds read low; percent response vs DMSO, % at 10 µM;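 active means percent response vs DMSO below 50%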;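 further: median channel GFP fluorescence of the barcoded RPL19A-GFP strain; ratio of sample median GFP to plate DMSO average so 100% = DMSO; lower means less RPL19A-GFP as with rapamycin TOR inhibition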
CIT2-GFP yeast: yeast TOR pathway CIT2-GFP modulation | S. cerevisiae CIT2-GFP strain, flow cytometry, 3 h; 100 means same as DMSO wells | GFP response vs DMSO, % at 10 µM | hit rate 0.065% among 320,000;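 active means GFP response relative to DMSO above a set limit, near the screen mean plus 3 SD, cut at about 150% in these data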;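 further: ratio of well median GFP fluorescence to mean of DMSO wells on the plate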
LAP4-GFP MLPCN: yeast TOR pathway LAP4-GFP modulation. S. cerevisiae LAP4-GFP multiplex, flow cytometry GFP, 3 h; median GFP as percent of DMSO wells. GFP response vs DMSO, % at 10 µM. hit rate 0.34% among 320,000;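 active means GFP response vs DMSO above a set limit, about the screen mean plus 3 SD, cut at about 150% in these data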
MEP2-GFP yeast: modulators of TOR pathway MEP2-GFP in S. cerevisiae. S. cerevisiae MEP2-GFP strain, flow cytometry GFP, 3 h; 100% = DMSO control level. GFP response vs DMSO, % at 10 µM. hit rate 0.51% among 330,000;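 active means GFP response versus DMSO above a set limit, roughly screen mean plus 3 SD, cut at about 180% in these data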;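 further: median GFP fluorescence of the barcode-gated MEP2-GFP cells per well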
AGP1 TOR yeast: modulators of TOR pathway AGP1-GFP in S. cerevisiae. S. cerevisiae AGP1-GFP multiplex flow cytometry, 3 h; GFP as percent of DMSO wells. GFP response vs DMSO, % at 10 µM. hit rate 0.02% among 320,000. AID 2066;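 active means GFP response relative to DMSO above a set limit, near screen average plus 3 SD, cut at about 150% in these data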;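 further: median GFP channel fluorescence of the gated AGP1 strain per well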
LAP4 cherry2: yeast LAP4-GFP modulation, second cherry pick | GFP response vs DMSO, % at 10 µM | shares compounds with LAP4-GFP MLPCN | S. cerevisiae LAP4-GFP strain, flow cytometry GFP, 3 h | hit rate 20% among 590;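 active means GFP signal as percent of the solvent control above about 150%, meaning raised reporter expression, limit read from the data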;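 further: ratio of well median GFP fluorescence to plate DMSO mean so 100% = DMSO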
MEP2-GFP pick2: reconfirmed MEP2-GFP TOR pathway modulator in yeast; shares compounds with LAP4-GFP MLPCN; S. cerevisiae MEP2-GFP strain, flow cytometry GFP, 3 h; GFP response vs DMSO, % at 10 µM; hit rate 10% among 590;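 active means GFP signal above 150% of the solvent control wells, that is a rise of more than half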;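 further: median channel GFP fluorescence of all gated yeast cells per well; ratio of median GFP to plate DMSO average so 100% = DMSO level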
RPL19A GFP CP2: second confirmation of modulators of TOR reporter RPL19A-GFP in yeast | hit rate 3% among 590 | AID 2623 | shares compounds with LAP4-GFP MLPCN | S. cerevisiae RPL19A-GFP strain, flow cytometry GFP, 3 h; active compounds read low; 100% means same as DMSO wells | GFP response vs DMSO, % at 10 µM;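 active means under 65% GFP response relative to DMSO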;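 further: median GFP channel fluorescence per well over the all cells gate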
CIT2 GFP CP2: reconfirmed modulator of CIT2-GFP TOR reporter in yeast; shares compounds with LAP4-GFP MLPCN; S. cerevisiae CIT2-GFP strain, flow cytometry GFP, 3 h; DMSO control wells read 100%; GFP response vs DMSO, % at 10 µM; hit rate 8% among 590;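 active means GFP response vs DMSO above about 150%, limit read from the data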;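 further: median green fluorescence per well over all gated yeast cells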
AGP1 GFP CP2: second confirmation of modulators of TOR reporter AGP1-GFP in yeast. percent response vs DMSO, % at 10 µM. S. cerevisiae AGP1-GFP strain, flow cytometry GFP, 3 h. shares compounds with LAP4-GFP MLPCN. 590 tested, under 10 active;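 active means over 150 percent of DMSO response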;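 further: median GFP channel fluorescence over all cells without mother daughter split; sample median GFP divided by mean DMSO control so 100% equals DMSO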
Yeast autofluor: compound is autofluorescent in yeast s288c cells; AID 2757; S. cerevisiae s288c, 520 nm autofluorescence, flow cytometry, 3 h; active compounds read high; zero means same as solvent-only cells; shares compounds with LAP4-GFP MLPCN; 610 tested, under 10 active; fluorescence change (kMESF span) at 33 µM;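 active means fluorescence span over the dose series, or activity score, above about 33, limit read from the data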
TORC1 bypass: wildtype yeast growth loss with TORC1 bypass cells unaffected | shares compounds with LAP4-GFP MLPCN | S. cerevisiae BY4741 spot growth rating, 48-72 h; active compounds read low | growth rating (0-3) at 30 µM | 120 tested, under 10 active | AID 504456;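 active means growth rating at most 1 for wild type yeast while the TORC1 bypass strain still grows fully, rated 3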
* marks the source's active call; other numbers are inactive results; nt = no result shown.

SMILES	RPL19A-GFP yeast	CIT2-GFP yeast	LAP4-GFP MLPCN	MEP2-GFP yeast	AGP1 TOR yeast	LAP4 cherry2	MEP2-GFP pick2	RPL19A GFP CP2	CIT2 GFP CP2	AGP1 GFP CP2	Yeast autofluor	others
CCCC1=C(C(=O)OCC)C(c2cccnc2)n2nc(C)nc2N1 (stereo not given)	93	104	103	91	103	nt	nt	nt	nt	nt	nt
Cn1c(=O)c(C(=O)NNC(=O)c2ccc(Br)cc2)c(O)c2ccccc21	64	90	127	128	72	162*	165*	79	81	86	2.5
Cc1cnc(NC(=O)Cc2ccc(C)c(C)c2)s1	97	93	86	106	99	nt	nt	nt	nt	nt	nt
COC(=O)CCCC1=CC2=CC(=O)C(C)(OC(=O)CCc3ccccc3)C(=O)C2=CO1 (stereo not given)	88	51	156*	88	51	112	93	103	102	89	-0.2
Cc1cc(C(=O)Nc2ccc3c(c2)OCO3)no1	97	157*	98	103	111	104	110	101	101	101	nt
CCCCCCOC(=O)C(C#N)c1nc2ccccc2nc1N1CCOCC1 (stereo not given)	105	nt	92	93	99	nt	nt	nt	nt	nt	nt
COc1ccccc1N=Cc1nc(-c2ccccc2)oc1OC(C)=O	94	78	108	95	91	nt	nt	nt	nt	nt	-0.7
C/C(=N/NC(=O)c1ccc(C(C)(C)C)cc1)c1ccccn1	99	95	194*	104	96	nt	nt	nt	nt	nt	0.82
Oc1c(Br)cc(Br)cc1/C=N/c1nccs1	83	73	194*	88	59	132	122	75	107	93	nt
Clc1ccc(C2=CSC3=NCCN23)c(Cl)c1	99	102	109	105	108	nt	nt	nt	nt	nt	nt
COC(=O)c1cn(C(=O)c2ccc(OC)c(OC)c2)c2ccccc12	106	106	103	113	102	nt	nt	nt	nt	nt	nt
O=C(Nc1ccc(NC(=O)c2cc3ccccc3o2)cc1)c1ccc2c(c1)OCCO2	101	106	99	99	104	nt	nt	nt	nt	nt	0.1
O=S(=O)(c1ccc(F)cc1)c1snnc1-c1ccccc1	93	nt	131	100	100	122	96	97	108	94	nt
O=C(c1ccc([N+](=O)[O-])o1)N1CCN(c2nc3c(F)cc(F)cc3s2)CC1	60	131	167*	146	79	nt	nt	nt	nt	nt	9.5
Cc1[nH][nH]c(=O)c1C(c1ccccc1[N+](=O)[O-])C(C#N)C#N (stereo not given)	102	102	106	119	104	nt	nt	nt	nt	nt	nt
NC(=O)CSc1oc(-c2ccco2)nc1S(=O)(=O)c1ccccc1	108	101	96	93	102	nt	nt	nt	nt	nt	nt
O=C(O)c1ccc(Oc2c(C(F)(F)F)oc3cc(O)ccc3c2=O)cc1	56	90	92	164	57	104	103	97	99	98	nt
COC(=O)CCN(C(=O)C1C2CC3CC(C2)CC1C3)c1ccccn1 (stereo not given)	95	96	154*	93	107	111	126	101	122	102	nt
COc1ccc(C(C(=O)NC(C)(C)C)N(C(=O)CCC(=O)Nc2cc(C)on2)c2ccc3c(c2)OCCO3)cc1 (stereo not given)	106	108	103	105	110	nt	nt	nt	nt	nt	nt
Cc1nn(CC(=O)Nc2nnc(C(C)C)s2)c(=O)c2ccccc12	101	107	100	111	99	nt	nt	nt	nt	nt	nt
Cc1[nH]c2ccccc2c1C(=O)COC(=O)c1ccc([N+](=O)[O-])s1	62	95	69	124	19	138	180*	77	143	70	6.8
CN1C(=O)c2ccc(C(=O)NCc3ccccn3)cc2C1=O	104	109	103	107	105	nt	nt	nt	nt	nt	nt
COc1cc(NC(=O)c2ccc(Br)cc2)ccc1NC(=O)c1cc2ccccc2o1	103	86	88	110	79	nt	nt	nt	nt	nt	nt
CC(=O)c1sc(C(C)(C)C)cc1NC(=O)CCC(=O)O	98	103	109	98	104	nt	nt	nt	nt	nt	nt
CC(=O)c1ccc(N2CCN(CC(=O)N(C3CC3)C3CCS(=O)(=O)C3)CC2)c(F)c1 (stereo not given)	96	99	102	99	101	nt	nt	nt	nt	nt	nt
SMILES	RPL19A-GFP yeast	CIT2-GFP yeast	LAP4-GFP MLPCN	MEP2-GFP yeast	AGP1 TOR yeast	LAP4 cherry2	MEP2-GFP pick2	RPL19A GFP CP2	CIT2 GFP CP2	AGP1 GFP CP2	Yeast autofluor	others
CC1CN(CC(=O)NCc2ccccc2)CC(C)O1 (stereo not given)	101	98	92	104	89	nt	nt	nt	nt	nt	nt
Cc1ccc(/C=C2\SC(=S)N(CCC(=O)NNC(=O)c3ccc(O)cc3)C2=O)cc1	103	101	102	106	110	nt	nt	nt	nt	nt	nt
COc1ccccc1NC(=O)CC(=O)c1ccccc1	104	100	103	116	92	101	101	97	106	91	nt
Cc1cc(C)c2c(N)c(C(=O)Nc3ccccc3F)sc2n1	96	88	104	98	95	nt	nt	nt	nt	nt	nt
C=CCOc1cccc(C(=O)/C=C2/C(=O)Nc3ccccc32)c1	93	105	127	118	105	nt	nt	nt	nt	nt	0
CCN1CCN(CC(=O)Nc2ccc(Cl)c(S(=O)(=O)N(C)C)c2)CC1	95	92	104	95	103	nt	nt	nt	nt	nt	nt
O=[N+]([O-])c1cnc(Sc2ccncn2)s1	86	99	262*	116	101	nt	nt	nt	nt	nt	6.7
Cc1ccc(C(=O)/C=C/c2ccc(Br)cc2)o1	96	97	112	98	99	nt	nt	nt	nt	nt	nt
CN(Cc1ccccc1)C(=O)CCC1CCN(C(=O)c2ccccc2C(F)(F)F)CC1	97	157*	99	114	106	99	102	101	110	104	nt
Nc1c(C(=O)NC2CC2)sc2nc3c(c(-c4ccco4)c12)CC/C3=C/c1ccco1	71	86	195*	261*	38	141	113	106	119	101	nt

Screening results (PubChem)
